Data published in ChEMBL document CHEMBL3988442, “University of Dundee, Small-Polar-MMV Screening Library” (2021).
Out of some 48,000 compounds screened, about 13,000 (27%) showed an effect of 50% or more. This is one part of the list.

Test system: Wolbachia pipientis
Assay: Anti-Wolbachia Cell-Based Screen
Format: functional
Parameters: scale not given: in the data most compounds retested in dose-response had high values
Conditions: 5 µM

Structure (SMILES)	Percent Effect [%]
CN(C(=O)c1ccc(Cl)c(S(C)(=O)=O)c1)c1ccccc1	-9.214
COc1ncccc1C(=O)N1CCCC1c1c(C)nn(C)c1Cl (stereo unspecified)	89.91
Cl.O=C(NCCn1nc(C2CCNC2)c2cccnc21)c1ccccc1 (stereo unspecified)	112
Nc1nc2c(c(N3CCOCC3)n1)CCN(C(=O)c1ccc[nH]1)CC2	39.51
CCC1CN(CC(=O)N2CCN(C(C)=O)CC2)CCN1CCOC (stereo unspecified)	107.2
COCC(C)NC(=O)NCCc1cccc(OC)c1O (stereo unspecified)	-7.103
C[C@@H]1CN(S(=O)(=O)N2CCCCCC2)C[C@@]1(O)C1CCC1	19.36
CCN(Cc1ccncc1)c1cc(C2CCN2C(C)=O)nc(C)n1 (stereo unspecified)	128.1
CCN(C)Cc1cccc(CNC(=O)CSCc2ccncc2)c1	124.3
CN(C)CC(=O)N1Cc2ncn(C)c2C(COCC2CCOCC2)C1 (stereo unspecified)	11.09
Cc1ccccc1-n1cnc(Cl)c1CO	94.22
O=C(c1cc[nH]n1)N1CCCC(c2cccc(-n3ccnc3)n2)C1 (stereo unspecified)	-0.007784
Cc1csc(CNC(=O)N(C)Cc2ccc([S+](C)[O-])cc2)n1 (stereo unspecified)	-10.57
CCn1nc(CC(C)C)cc1C(=O)N1CC(c2ccncc2)C1	2.203
Cc1nc(CNC2CCCN(c3cccnn3)C2)no1 (stereo unspecified)	0.4362
NC(=O)N1CCc2cc(C(=O)O)c(-c3ccsc3)nc2CC1.O=C(O)C(F)(F)F	-21.16
CCC(=O)N1CCC2(CC1)CC(CC(=O)N(C)C)c1ccc(F)cc12 (stereo unspecified)	103
Cc1cnn(-c2cccc(N3CCCC3)n2)c1	2.122
CC(C)c1nccn1C1CCCN(C(=O)c2ccc3c(c2)OCO3)C1 (stereo unspecified)	-3.611
Cc1ccc(C(=O)Nc2ccc3c(c2)N(C)CCN(C)C3)c(=O)[nH]1	112.4
N#Cc1ccccc1CN1CCCCC1Cn1cncn1 (stereo unspecified)	7.073
CCOC(=O)NCCNC(=O)c1cc(Br)cn1C(C)C	-7.035

Structure (SMILES)	Percent Effect [%]
COc1ccc(NC(C)C(=O)N2CCN(c3ncccn3)CC2)cn1 (stereo unspecified)	-16.98
COc1cc(CN2CCC3(CC(Nc4ccncn4)C3)C2)cc(OC)c1 (stereo unspecified)	125.9
COCCC1(C(=O)O)CCCN(Cc2ccccc2OCCO)C1 (stereo unspecified)	-7.98
O=C(O)C(F)(F)F.O=C1CC2(CCN(CC3CC3)C2)CN1c1ccc2c(c1)OCO2 (stereo unspecified)	-8.293
CCN(CC)c1ccc(C(=O)NCc2cccnc2-n2cncn2)cn1	14.25
CCn1c(C)nnc1CN(C)C1CCN(Cc2cnc(C)cn2)C1 (stereo unspecified)	-10.08
CN(C)c1ccnc(-c2ccnc3c2ccn3C)n1	-3.285
COc1ccc(C2=CCN(C(=O)CN(C)CC(N)=O)CC2)cc1	-8.253
CO[C@@H]1CN(C)S(=O)(=O)[C@@]12CCN(Cc1ccccc1)C2	116.7
Cc1nc(COCc2cnc3n2CCN(C2CCC2)C3C)cs1.O=C(O)C(F)(F)F (stereo unspecified)	1.124
Cc1nc(-c2cn(CCN)nn2)n(-c2ccc(C(F)(F)F)cc2)n1	-70.01
COCC1CN(Cc2ccc3c(c2)OCO3)Cc2ncn(C)c21.O=C(O)C(F)(F)F.O=C(O)C(F)(F)F (stereo unspecified)	103.2
O=S1(=O)CCCN1Cc1coc(-c2ccc(C(F)(F)F)cc2)n1	-8.069
CC(NC(=O)NCCNc1cccc(F)c1C#N)c1cccs1 (stereo unspecified)	10.58
Cc1cc(-c2cnc(NC3CCCC3)nc2-c2ccco2)on1	111.9
Cc1nc(CN2CC[C@H]3[C@H]2CCN3c2nncs2)cs1.O=C(O)C(F)(F)F.O=C(O)C(F)(F)F	10.04
CN(C)C(=O)[C@@H]1C[C@@H]2CCN(Cc3ccc4c(c3)OCO4)C[C@@H]2O1.O=C(O)C(F)(F)F	-14.9
CN1C(=O)CCC12CCN(c1ccc(C#N)cn1)CC2.O=C(O)C(F)(F)F	114
O=C(Cc1c[nH]c2ccccc12)NCC1CCN(Cc2c[nH]cn2)C1 (stereo unspecified)	-4.859
Cc1c[nH]nc1C1CCCN1Cc1ccncc1 (stereo unspecified)	100.6
COCCc1noc(CN2CCOC(Cn3cc(C)cn3)C2)n1 (stereo unspecified)	92.63
CC1(C)CC(=O)N(CC(=O)Nc2ccon2)c2ccccc21	100.4

Structure (SMILES)	Percent Effect [%]
Cc1cccc(CN2CCc3[nH]nc(C(=O)N4CCOCC4)c3C2)n1	9.618
CC(C(=O)NCc1ccnc(N2CCN(C)CC2)c1)n1cccn1 (stereo unspecified)	-2.51
COCCc1noc(-c2cn(CCc3ccccc3)nn2)n1	-16.95
CN(C)C(=O)COC[C@]12COC[C@H]1CN(CCc1ccccc1)C2.O=C(O)C(F)(F)F	103
CCCc1nc(C)cc(N2CCC3(CCC(=O)N(CC4CC4)C3)CC2)n1	5.96
Cc1cccnc1[C@H](C)NC(=O)Cc1cc2c(cc1Cl)OCCO2	3.322
CC(c1cccnc1)N1CCN(CCO)CC1 (stereo unspecified)	9.024
O=C(c1ccc(Cl)cc1)N1CCC2(C1)C(=O)Nc1ccccc12 (stereo unspecified)	123
CCC(O)(CNCc1cc[nH]n1)c1ccc(Br)cc1 (stereo unspecified)	7.461
COc1ncc(NC(=O)c2ccco2)c(OC)n1	4.719
Cc1cc(=O)n(CC(=O)NCC2CCCO2)c(-c2ccc(F)cc2)n1 (stereo unspecified)	12.17
Cc1n[nH]c(C)c1NC(=O)CN1CCn2c(nnc2C(C)C)C1	-1.446
CC1(C)CNC(=O)c2nc(C3CCCN(C(=O)C4CC4)C3)[nH]c2C1 (stereo unspecified)	-1.543
CCc1[nH]c2ccc(CNc3cncc(C(=O)N(C)C)n3)cc2c1C	5.05
O=C(CCNC(=O)C1=Cc2ccccc2OC1)NCc1ccncc1	-4.464
Cc1cccc(CCC(=O)N2CCOCC2c2c(C)n[nH]c2C)c1 (stereo unspecified)	9.952
CCCN(C(=O)c1cnccn1)c1nc2c(s1)CCc1c-2cnn1C	84.76
COc1ccc(-c2nc(CN3CCc4c(ncn4C)C3)cs2)cc1	30.48
CCc1nnsc1C(=O)N1CCN(CC(O)C(C)(C)C)CC1 (stereo unspecified)	3.041
Nc1cc2c(nn1)CCN(C(=O)c1cccnc1Oc1ccccc1)C2	-19.15
Cc1ccc(C(=O)NCCN2CCOCC2)cc1N(C)S(C)(=O)=O	-26.4
Cn1cc(-c2ccnc(NCC3CCCCO3)n2)cn1 (stereo unspecified)	-0.1287
